# ChEMBL document CHEMBL1961873, “Compounds: GSK PKIS; Assays: Nanosyn kinase panel” (2012)
# Legend:
# [1] = biological target: T1, Serine/threonine-protein kinase Nek9 (Homo sapiens) (UniProt Q8TD19); conditions: at 1 µM;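 note: each value is a mean percent inhibition of NEK9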
# T1 sequence (whole entry): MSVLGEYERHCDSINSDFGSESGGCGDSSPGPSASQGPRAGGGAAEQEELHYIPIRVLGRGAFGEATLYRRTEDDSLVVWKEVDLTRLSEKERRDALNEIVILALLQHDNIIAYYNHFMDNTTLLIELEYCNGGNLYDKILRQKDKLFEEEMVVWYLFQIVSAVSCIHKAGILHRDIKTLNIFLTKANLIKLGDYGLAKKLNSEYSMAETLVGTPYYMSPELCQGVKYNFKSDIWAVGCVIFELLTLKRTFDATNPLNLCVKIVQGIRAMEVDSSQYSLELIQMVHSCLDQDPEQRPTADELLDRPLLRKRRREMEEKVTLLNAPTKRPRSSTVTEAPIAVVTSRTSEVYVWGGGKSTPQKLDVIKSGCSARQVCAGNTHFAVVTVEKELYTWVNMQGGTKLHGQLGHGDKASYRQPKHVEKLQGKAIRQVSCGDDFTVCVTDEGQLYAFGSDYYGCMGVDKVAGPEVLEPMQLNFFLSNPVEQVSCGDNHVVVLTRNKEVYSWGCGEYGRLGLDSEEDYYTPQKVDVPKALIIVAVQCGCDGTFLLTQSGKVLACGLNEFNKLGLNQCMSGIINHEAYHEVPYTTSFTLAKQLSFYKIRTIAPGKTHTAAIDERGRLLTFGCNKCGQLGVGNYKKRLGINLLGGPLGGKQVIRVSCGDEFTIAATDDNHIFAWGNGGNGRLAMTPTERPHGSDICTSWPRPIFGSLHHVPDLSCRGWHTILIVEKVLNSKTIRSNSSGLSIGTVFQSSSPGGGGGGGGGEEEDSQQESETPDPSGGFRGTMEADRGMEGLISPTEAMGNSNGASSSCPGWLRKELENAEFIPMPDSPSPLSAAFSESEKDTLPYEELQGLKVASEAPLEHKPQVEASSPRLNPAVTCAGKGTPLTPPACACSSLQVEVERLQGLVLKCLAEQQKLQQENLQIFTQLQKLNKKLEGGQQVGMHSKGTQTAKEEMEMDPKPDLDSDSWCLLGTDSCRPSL
# [2] = biological target: Serine/threonine-protein kinase PLK1 (Homo sapiens) (UniProt P53350); conditions: at 0.1 µM
# [3] = biological target: Serine/threonine-protein kinase PLK1 (Homo sapiens) (UniProt P53350); conditions: at 1 µM
# [4] = biological target: T2, Dual specificity protein kinase TTK (Homo sapiens) (UniProt P33981); conditions: at 0.1 µM
# T2 sequence (whole entry): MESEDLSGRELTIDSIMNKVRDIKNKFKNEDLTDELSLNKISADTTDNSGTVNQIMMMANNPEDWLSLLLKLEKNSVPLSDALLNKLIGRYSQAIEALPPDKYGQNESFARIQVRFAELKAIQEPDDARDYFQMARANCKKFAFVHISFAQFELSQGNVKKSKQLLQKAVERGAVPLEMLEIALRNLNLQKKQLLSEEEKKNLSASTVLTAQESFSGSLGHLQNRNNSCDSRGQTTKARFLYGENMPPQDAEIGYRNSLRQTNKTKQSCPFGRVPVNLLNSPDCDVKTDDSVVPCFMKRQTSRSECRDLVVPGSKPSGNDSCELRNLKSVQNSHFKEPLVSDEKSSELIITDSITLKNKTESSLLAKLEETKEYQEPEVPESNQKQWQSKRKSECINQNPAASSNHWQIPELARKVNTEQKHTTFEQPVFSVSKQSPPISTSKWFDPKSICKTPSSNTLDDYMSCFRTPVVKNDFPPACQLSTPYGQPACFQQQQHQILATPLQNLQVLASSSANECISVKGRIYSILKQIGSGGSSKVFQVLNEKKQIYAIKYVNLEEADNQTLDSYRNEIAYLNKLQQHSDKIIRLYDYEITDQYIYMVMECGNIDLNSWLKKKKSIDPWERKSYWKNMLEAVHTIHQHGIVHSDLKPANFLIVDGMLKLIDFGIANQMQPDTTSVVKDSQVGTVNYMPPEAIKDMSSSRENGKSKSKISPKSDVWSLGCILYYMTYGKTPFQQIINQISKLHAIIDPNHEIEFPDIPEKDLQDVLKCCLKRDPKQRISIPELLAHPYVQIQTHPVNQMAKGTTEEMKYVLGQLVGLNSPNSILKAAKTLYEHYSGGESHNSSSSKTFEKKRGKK
# [5] = test system: T3, Receptor-type tyrosine-protein kinase FLT3 (Homo sapiens), P36888 [D835Y]; conditions: at 1 µM
# T3 sequence (whole entry): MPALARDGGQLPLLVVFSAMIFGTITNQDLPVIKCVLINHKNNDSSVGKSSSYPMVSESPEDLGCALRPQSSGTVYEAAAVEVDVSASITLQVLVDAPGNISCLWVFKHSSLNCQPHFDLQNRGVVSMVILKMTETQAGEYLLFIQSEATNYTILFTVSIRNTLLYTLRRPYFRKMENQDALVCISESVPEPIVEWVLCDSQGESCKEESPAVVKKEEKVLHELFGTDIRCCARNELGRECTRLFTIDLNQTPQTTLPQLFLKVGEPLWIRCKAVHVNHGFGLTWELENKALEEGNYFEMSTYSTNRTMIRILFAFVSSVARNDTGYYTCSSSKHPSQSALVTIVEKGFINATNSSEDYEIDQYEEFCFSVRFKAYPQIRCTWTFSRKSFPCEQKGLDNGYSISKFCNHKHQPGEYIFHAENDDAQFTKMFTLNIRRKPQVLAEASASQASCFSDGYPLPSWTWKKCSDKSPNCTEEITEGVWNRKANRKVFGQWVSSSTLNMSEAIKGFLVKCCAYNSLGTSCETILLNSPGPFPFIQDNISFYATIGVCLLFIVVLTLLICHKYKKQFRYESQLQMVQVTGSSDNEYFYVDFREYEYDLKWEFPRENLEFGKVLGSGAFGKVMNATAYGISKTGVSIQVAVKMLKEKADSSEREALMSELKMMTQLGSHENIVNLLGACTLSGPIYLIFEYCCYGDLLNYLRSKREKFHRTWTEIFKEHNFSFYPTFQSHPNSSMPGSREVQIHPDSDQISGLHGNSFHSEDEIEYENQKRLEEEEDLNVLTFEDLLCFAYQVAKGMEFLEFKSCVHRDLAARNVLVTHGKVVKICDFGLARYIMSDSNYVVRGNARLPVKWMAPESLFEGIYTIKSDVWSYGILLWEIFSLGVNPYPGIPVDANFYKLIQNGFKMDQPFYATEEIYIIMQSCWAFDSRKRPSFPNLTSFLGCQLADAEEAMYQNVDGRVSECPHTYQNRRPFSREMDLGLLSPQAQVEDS
# [6] = biological target: Vascular endothelial growth factor receptor 3 (Homo sapiens) (UniProt P35916); conditions: at 0.1 µM
# [7] = biological target: Vascular endothelial growth factor receptor 3 (Homo sapiens) (UniProt P35916); conditions: at 1 µM
# [8] = biological target: Macrophage colony-stimulating factor 1 receptor (Homo sapiens) (UniProt P07333); conditions: at 0.1 µM
# [9] = biological target: Macrophage colony-stimulating factor 1 receptor (Homo sapiens) (UniProt P07333); conditions: at 1 µM
# [10] = biological target: Tyrosine-protein kinase Fyn (Homo sapiens) (UniProt P06241); conditions: at 0.1 µM
# Chain of Tyrosine-protein kinase Fyn (Homo sapiens) (P06241 2-537 limits assumed): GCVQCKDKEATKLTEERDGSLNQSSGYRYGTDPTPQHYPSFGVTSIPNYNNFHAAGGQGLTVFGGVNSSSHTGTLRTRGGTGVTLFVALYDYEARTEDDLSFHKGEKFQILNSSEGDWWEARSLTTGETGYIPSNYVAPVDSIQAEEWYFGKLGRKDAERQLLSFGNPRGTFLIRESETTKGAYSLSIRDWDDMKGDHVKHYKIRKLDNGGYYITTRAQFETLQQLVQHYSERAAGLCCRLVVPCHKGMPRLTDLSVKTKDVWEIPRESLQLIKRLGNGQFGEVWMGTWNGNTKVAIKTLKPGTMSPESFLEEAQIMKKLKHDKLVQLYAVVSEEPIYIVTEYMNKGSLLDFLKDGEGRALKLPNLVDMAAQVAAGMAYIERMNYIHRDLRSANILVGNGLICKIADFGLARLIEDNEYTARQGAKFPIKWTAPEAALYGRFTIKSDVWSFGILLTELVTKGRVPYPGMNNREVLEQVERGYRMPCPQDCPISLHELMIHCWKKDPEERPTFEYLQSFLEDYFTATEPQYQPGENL
# Chain of Serine/threonine-protein kinase PLK1 (Homo sapiens) (P53350 whole entry): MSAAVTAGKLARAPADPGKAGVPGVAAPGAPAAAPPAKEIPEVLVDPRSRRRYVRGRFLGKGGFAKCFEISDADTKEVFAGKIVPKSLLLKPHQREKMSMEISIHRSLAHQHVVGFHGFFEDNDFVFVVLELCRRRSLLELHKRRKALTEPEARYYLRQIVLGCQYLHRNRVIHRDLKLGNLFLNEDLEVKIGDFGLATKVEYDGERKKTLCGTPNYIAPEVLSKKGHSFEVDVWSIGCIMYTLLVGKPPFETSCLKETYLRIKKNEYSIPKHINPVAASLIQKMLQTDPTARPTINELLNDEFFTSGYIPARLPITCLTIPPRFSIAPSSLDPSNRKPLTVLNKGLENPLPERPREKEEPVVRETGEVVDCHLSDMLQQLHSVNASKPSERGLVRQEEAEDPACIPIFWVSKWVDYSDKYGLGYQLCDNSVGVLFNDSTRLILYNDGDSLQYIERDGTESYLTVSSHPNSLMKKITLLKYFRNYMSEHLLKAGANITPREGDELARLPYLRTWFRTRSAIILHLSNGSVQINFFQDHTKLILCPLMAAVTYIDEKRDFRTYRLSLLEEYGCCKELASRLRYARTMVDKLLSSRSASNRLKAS
# Chain of Macrophage colony-stimulating factor 1 receptor (Homo sapiens) (P07333 whole entry): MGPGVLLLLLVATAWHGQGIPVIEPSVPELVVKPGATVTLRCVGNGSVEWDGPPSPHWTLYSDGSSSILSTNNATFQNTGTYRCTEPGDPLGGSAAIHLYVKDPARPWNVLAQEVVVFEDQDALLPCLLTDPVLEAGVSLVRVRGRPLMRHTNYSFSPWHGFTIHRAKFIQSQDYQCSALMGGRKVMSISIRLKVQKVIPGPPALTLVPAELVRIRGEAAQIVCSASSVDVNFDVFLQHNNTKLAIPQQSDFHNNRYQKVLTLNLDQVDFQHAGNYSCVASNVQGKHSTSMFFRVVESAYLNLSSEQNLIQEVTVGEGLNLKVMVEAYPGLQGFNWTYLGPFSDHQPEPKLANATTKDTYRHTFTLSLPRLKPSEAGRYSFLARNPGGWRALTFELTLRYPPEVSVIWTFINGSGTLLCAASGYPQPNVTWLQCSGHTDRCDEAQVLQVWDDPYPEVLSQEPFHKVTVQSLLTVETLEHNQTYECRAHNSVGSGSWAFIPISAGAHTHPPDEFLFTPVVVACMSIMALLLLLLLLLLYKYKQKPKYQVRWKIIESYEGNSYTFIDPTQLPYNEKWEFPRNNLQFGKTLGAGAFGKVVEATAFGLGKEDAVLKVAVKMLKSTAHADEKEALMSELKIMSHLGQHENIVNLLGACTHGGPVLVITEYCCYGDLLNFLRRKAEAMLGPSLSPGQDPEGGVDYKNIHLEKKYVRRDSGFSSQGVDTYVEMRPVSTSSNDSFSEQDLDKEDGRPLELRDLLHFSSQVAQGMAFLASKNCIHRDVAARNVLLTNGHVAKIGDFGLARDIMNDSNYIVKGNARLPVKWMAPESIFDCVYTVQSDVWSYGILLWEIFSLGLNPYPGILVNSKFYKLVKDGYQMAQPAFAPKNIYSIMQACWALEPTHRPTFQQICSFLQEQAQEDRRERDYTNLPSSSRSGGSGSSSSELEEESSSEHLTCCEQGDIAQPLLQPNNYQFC
# Chain of Vascular endothelial growth factor receptor 3 (Homo sapiens) (P35916 whole entry): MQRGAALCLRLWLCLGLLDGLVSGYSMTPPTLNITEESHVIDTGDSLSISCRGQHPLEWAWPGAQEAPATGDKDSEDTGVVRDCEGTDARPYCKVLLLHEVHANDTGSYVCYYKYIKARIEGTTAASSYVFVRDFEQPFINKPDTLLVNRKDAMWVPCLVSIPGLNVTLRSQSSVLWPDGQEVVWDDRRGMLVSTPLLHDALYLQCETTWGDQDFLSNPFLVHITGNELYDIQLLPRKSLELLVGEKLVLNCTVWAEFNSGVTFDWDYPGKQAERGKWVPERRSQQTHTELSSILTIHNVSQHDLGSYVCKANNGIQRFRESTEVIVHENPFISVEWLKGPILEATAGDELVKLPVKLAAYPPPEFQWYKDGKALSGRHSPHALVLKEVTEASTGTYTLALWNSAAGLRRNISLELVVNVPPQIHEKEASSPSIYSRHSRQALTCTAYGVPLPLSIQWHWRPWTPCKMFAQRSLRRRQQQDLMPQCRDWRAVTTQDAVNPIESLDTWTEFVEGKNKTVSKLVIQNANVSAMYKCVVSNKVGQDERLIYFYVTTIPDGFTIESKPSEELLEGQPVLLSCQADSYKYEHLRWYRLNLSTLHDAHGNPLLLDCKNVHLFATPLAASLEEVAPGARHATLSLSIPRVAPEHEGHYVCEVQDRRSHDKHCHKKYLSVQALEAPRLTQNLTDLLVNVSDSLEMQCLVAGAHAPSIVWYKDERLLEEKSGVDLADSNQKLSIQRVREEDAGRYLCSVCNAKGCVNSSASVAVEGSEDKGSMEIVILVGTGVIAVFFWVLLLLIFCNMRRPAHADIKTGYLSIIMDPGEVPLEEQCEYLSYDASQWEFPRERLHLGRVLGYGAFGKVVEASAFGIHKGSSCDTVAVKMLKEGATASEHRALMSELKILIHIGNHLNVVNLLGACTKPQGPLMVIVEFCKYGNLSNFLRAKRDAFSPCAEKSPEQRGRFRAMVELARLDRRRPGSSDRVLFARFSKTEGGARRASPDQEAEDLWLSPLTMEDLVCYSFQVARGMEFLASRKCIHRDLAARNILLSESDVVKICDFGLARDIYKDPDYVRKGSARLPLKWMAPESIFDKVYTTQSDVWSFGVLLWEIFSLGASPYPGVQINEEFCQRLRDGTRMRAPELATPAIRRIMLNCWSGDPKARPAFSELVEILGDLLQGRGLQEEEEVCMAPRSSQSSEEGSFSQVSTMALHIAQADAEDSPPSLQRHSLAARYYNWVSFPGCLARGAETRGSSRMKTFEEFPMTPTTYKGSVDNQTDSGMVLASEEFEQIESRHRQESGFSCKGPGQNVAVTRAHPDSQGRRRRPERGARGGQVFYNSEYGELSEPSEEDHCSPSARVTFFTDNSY
SMILES,inhibition [1] [%],inhibition [2] [%],inhibition [3] [%],inhibition [4] [%],inhibition [5] [%],inhibition [6] [%],inhibition [7] [%],inhibition [8] [%],inhibition [9] [%],inhibition [10] [%]
O=C1NC(=O)C(N2CCc3ccccc32)=C1c1ccc(Cl)cc1,6.39,3.88,2.74,7.71,14.7,1.62,0.97,4.95,4.62,4.56
N#Cc1c(NC(=O)c2cccc3ccccc23)sc2c1CCCC2,4.88,3.77,9.99,11.9,-2.86,0.07,-3.88,0.85,1.31,2.07
COc1cc2c(cc1Nc1nc(N3CCc4ccccc43)c3cc[nH]c3n1)N(C(=O)CN(C)C)CC2,0.78,5.82,25.4,7.66,2.32,12.9,13.7,1.41,2.14,-1.37
COC(=O)Nc1nc2cc(Oc3ccc(NC(=O)Nc4cccc(C(=O)O)c4)cc3)ccc2[nH]1,1.76,0.16,0.8,1.59,4.78,,-5.74,3.75,8.4,-5.06
NC(=O)c1cccc(Nc2nccc(Nc3cccc4[nH]ncc34)n2)c1,7.1,-1.69,3.37,-7.5,37.5,5.01,33.4,3.46,34.1,85.9
COc1cc(C)c(NC(=O)CN(C)C)cc1Nc1nc(Nc2cccc(F)c2C(N)=O)c2cc[nH]c2n1,2.11,70.5,92.2,24.2,4.71,-3.04,1.77,3.71,26.6,1.54
COc1ccc(-c2ccncc2)cc1C(N)=O,2.67,5.64,6.97,5.37,3.51,3.2,2,2.6,5.33,2.01
CCn1c(-c2nonc2N)nc2cnc(Oc3cccc(NC(=O)c4ccc(OCCN5CCOCC5)cc4)c3)cc21,17,4.54,2.83,10.3,-0.53,-0.39,0.92,1.4,2.86,1.07
O=C1NC(=O)C(c2ccc(Cl)cc2)=C1Nc1ccc(Cl)c(C(=O)O)c1,-2.24,-1.32,-2.04,-4.32,2.75,1.23,6.6,0.6,2.16,2.16
Cc1nnc(-c2ccc(C)c(-c3ccc(C(=O)Nc4cccc(C#N)c4)cc3)c2)o1,6.96,2.65,1.18,3.88,1.89,-1.08,1.02,-0.4,0.77,3.8
CC(=O)Nc1cccc(C#Cc2cncnc2Nc2ccc(OCc3cccc(F)c3)c(Cl)c2)n1,2.5,-3.77,-3.29,-1.68,2.36,-1.2,-2.96,0.5,-0.39,1.08
CCc1cccc(NC(=O)Nc2ccc(Oc3ccc4nc(NC(=O)OC)[nH]c4c3)cc2)c1,3.95,2.03,1.1,6.8,6.29,7.64,16.3,44.8,54.6,-2.29
c1cnn2ncc(-c3ccnc(Nc4ccc5c(c4)OCCO5)n3)c2c1,49.9,8.35,29.4,11.9,36.1,8.6,21.8,44.5,85.7,1.57
CCn1c(-c2nonc2N)nc2c(C#CC(C)(C)O)nc(OC[C@@H](N)c3ccccc3)cc21,-5.29,7.34,0.17,-3.32,2.58,17.4,68.9,-0.21,-0.91,2.28
Nc1ncnc2occ(-c3ccc(NC(=O)Nc4cccc(C(F)(F)F)c4)cc3)c12,17.9,4.84,5.99,7.86,34.6,53,99.6,98.1,78,3.58
CCN1CCC(CC(=O)Nc2n[nH]c3nc(-c4cccs4)c(Br)cc23)CC1,0.2,-3.36,-3.47,-6.26,10.7,1.17,2.51,-2.02,0.93,-0.42
